Assay outcomes (PubChem)
Compounds with a hit are over-represented: about 12% of the library has one in this group of screens.
PLK1 PBD block: PLK1 (human) polo-box domain binding inhibition | Potency, µM, for inactives: max response, negative = inhibition, actives largely listed as inhibitors | Plk1 PBD binding of FITC phosphopeptide, fluorescence polarization | hit rate 2.8% among 360,000; also: potency is read from the fitted curve at half-maximal effect; series mostly up to about 57 µM; % is scaled to controls: 0 for no effect and ±100 for the full control effect; nearly all actives have a fitted effect of over 65% in size
BAZ2B inh: inhibitors of human BAZ2B bromodomain. Potency, µM (top dose mostly 114 µM), for inactives: at the top dose activity change, negative = inhibition, actives largely listed as inhibitors. hit rate 4.4% among 360,000. AlphaScreen BAZ2B-H3K14Ac peptide displacement. Q9UIF8; also: potency is read from the fitted curve at half-maximal effect; % is scaled to controls: 0 for no effect and ±100 for the full control effect; nearly all actives have a fitted effect of over 60% in size
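In this displacement format the biotinylated H3(5-23) peptide acetylated at Lys14 serves as ligand at 50 nM, with BAZ2B at 50 nM in PBS pH 7.4 containing 0.01% Tween-20. Donor and acceptor beads are 10 ug/mL final.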
HP1b chromo inh: inhibitors of HP1-beta chromodomain binding to methylated histone tails; P83916; Potency, µM (top dose mostly 114 µM), for the others: at the top dose activity change, negative = inhibition, actives largely listed as inhibitors; hit rate 0.56% among 390,000; AlphaScreen HP1-beta / biotin-H3K9me3 peptide binding; also: potency is read from the fitted curve at half-maximal effect; nearly all actives have a fitted effect of over 70% in size
Target sequence (P83916 whole entry, looked up): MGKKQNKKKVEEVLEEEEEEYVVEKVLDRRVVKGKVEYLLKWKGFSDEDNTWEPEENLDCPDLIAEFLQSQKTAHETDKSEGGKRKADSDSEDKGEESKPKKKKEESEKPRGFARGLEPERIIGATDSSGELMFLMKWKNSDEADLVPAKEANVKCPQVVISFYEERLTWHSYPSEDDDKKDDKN
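AlphaScreen: HP1-beta (50 nM) preformed 30 min with biotin-H3(1-18)K9me3 peptide (50 nM) in PBS pH 7.4, 0.01% Tween-20. Compound added for 30 min at RT, then streptavidin donor/nickel chelate acceptor beads (10 ug/mL) for 30 min.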
PI5P4Ka inh: blocks human PI5P4K alpha kinase activity | P48426 | PI5P4Kalpha enzyme, ADP-Glo luminescence, 60 min; stronger effect = lower value | max response, % | hit rate 1.2% among 330,000; active = max response of -50% or lower; inconclusive = between -30% and -50%; inactive = -30% or higher; also: value at the top dose of about 77 µM; % is scaled to controls: 0 for no effect and ±100 for the full control effect
Target sequence (P48426 whole entry, looked up): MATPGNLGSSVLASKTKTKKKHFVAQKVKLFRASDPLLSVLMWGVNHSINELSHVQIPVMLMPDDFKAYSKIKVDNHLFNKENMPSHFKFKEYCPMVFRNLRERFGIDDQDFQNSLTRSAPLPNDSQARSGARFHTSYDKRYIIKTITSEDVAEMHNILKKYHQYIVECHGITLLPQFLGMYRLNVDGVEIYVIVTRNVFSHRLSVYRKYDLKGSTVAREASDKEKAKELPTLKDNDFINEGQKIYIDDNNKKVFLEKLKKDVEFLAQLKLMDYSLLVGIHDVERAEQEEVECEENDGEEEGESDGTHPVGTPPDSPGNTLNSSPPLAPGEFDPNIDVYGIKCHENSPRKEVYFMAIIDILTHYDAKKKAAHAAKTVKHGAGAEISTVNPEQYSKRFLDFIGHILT
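Enzyme plus substrate dispensed, test compounds pinned in, then ATP (5 microM final) added. After 60 min at RT, ADP-Glo reagent 1 for 45 min and reagent 2 for 30 min preceded luminescence imaging.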
JMJD2A Tudor: JMJD2A Tudor domain (human) inhibition. AlphaScreen JMJD2A-Tudor / H3K4me3 peptide binding. Potency, µM (highest dose often 114 µM), for inactives: top-dose activity change, negative = inhibition, hits mostly inhibitors. hit rate 4.4% among 390,000; also: potency is read from the fitted curve at half-maximal effect; % is scaled to controls: 0 for no effect and ±100 for the full control effect; nearly all actives have a fitted effect of over 50% in size
G9a inh: inhibitors of human histone lysine methyltransferase G9a | G9a H3K9 monomethylation, AlphaScreen, 2 h | hit rate 8.8% among 350,000 | Q96KQ7 | Potency, µM (series often up to 102 µM), for inactives: at the highest dose activity, negative = inhibition, usual class: inhibitors; also: potency is read from the fitted curve at half-maximal effect; % is scaled to controls: 0 for no effect and ±100 for the full control effect; nearly all actives have a fitted effect of over 75% in size
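Step 1: enzyme (final 20 nM) with compound, 15 min RT. Step 2: substrate peptide 500 nM and SAM 20 uM, 2 h RT. Step 3: anti-H3K9me1 antibody and AlphaScreen beads, 10 min, then plate read.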
Starred values were filed as active, the others as inactive; ? = inconclusive; nt = not tested or not shown; ! = not active in a repeat; [ ] = remark or other dose. Unless noted, calls follow the shape of the dose curve; as a rule, active = well fitted curve in the direction sought with a large enough effect; inconclusive = small, poorly fitted or top-dose-only effect, or another doubt; inactive = no such curve, though single readings can be large; an effect the other way counts as inactive or inconclusive.

SMILES | PLK1 PBD block | BAZ2B inh | HP1b chromo inh | PI5P4Ka inh | JMJD2A Tudor | G9a inh
CCC(C(=O)Nc1cc(-c2cn3cccnc3n2)ccc1C)c1ccccc1 (stereo not drawn) | nt | 3% | 29%[57 µM] | nt | 22µM* | 8%[59 µM]
Cc1cccc(NC(=O)Cn2c(=O)n(CCC(=O)N3CCc4ccccc4C3)c(=O)c3ccccc32)c1 | nt | -2% | 1% | nt | -24% | -9%[59 µM]
CCN(Cc1ccccc1)C(=O)CSc1ncn[nH]1 | -13% | -5% | -3% | 2 | -21% | 45µM*
CN(C)CCCNS(=O)(=O)c1ccc(NC2CCCCCC2)c([N+](=O)[O-])c1 | -2% | ? | -6% | 5 | ? | 71µM*
CCn1c(=O)n(-c2ccc3c(c2)OCO3)c2nc(-c3cc(OC)ccc3OC)nc(C(N)=O)c21 | nt | ? | 17% | nt | -20% | 19%[59 µM]
CN1CCN(C2=Cc3ccccc3Sc3cc(F)c(Cl)cc32)CC1 | -11% | 35µM* | -6% | 14 | 50µM* | 18µM*
O=C(CSc1ccccc1C(=O)O)NC12CC3CC(CC(C3)C1)C2 | 30µM* | -5% | 0% | -13 | ? | -6%
OCCn1c(SCCOc2ccccc2F)nc2ccccc21 | -12% | 4% | 66% | 13 | -12% | -17%[59 µM]
NS(=O)(=O)c1ccc(CCNS(=O)(=O)c2ccc3c(c2)NC(=O)CO3)cc1 | -2% | -4% | 33% | 2 | -20% | nt
O=C(Cc1cccs1)NCc1cccc(Cl)c1 | 1% | 6% | 48% | -10 | 89µM* | 26%
COc1cc(C(=O)OCC(=O)Nc2c(F)cccc2F)cc(OC)c1C | -2% | ? | 17% | 0 | 5%[11.4 µM] | 45µM*
CN(C)CCOC(=O)c1ccc2[nH]c3c(c2c1)CSCC3 | 30µM* | -24% | ? | -10 | -31% | 28µM*
Cc1ccc2[nH]c3c(=O)n(CC(=O)N4CCCC(C)C4)ncc3c2c1 (stereo not drawn) | nt | 9%[57.1 µM] | 35% | nt | 1% | 1%[59 µM]
O=C(c1ccc(-c2ccc([N+](=O)[O-])cc2Cl)o1)N1CCOCC1 | -2% | -35% | 22% | -2 | -6% | 45µM*
Cc1ccc(S(=O)(=O)N2CCN3CCCC3C2)cc1 (stereo not drawn) | -3% | 0% | 20% | 0 | -11% | -4%
O=C(Nc1nnc(Cc2ccc(Cl)cc2)s1)C1CCN(C(=O)c2ccco2)CC1 | nt | nt | -3% | nt | -29% | nt
Cc1cccc(C)c1NC(=O)c1sccc1SCc1cccc(C(F)(F)F)c1 | -5% | 10% | 75% | nt | 1% | ?
C=CCN(c1ccccc1OC)S(=O)(=O)c1ccc(Cl)c(C(=O)Nc2ccc(N3CCOCC3)cc2)c1 | -1% | ? | 4% | -10 | -31% | 25µM*
COc1ccc(NC(=S)NCc2cccn2C)cc1 | ? | 35µM* | -21% | -4 | -31% | 50µM*
C=CCn1c(SCc2cc([N+](=O)[O-])cc3c2OCOC3)nc2cc(C(=O)O)ccc2c1=O | -13% | -21% | 27% | -74* | -23% | -5%
COc1cccc(C(C)(O)c2nc(-c3cccc(C(C)C)c3)cs2)c1 (stereo not drawn) | 0% | nt | nt | 31 | nt | nt
NC(=O)c1cccc2c1-c1ccccc1/C2=N/NC(N)=S | -20% | ? | 2% | 3 | -30% | 45µM*
O=c1[nH]c(S)c(/C=C2\C=Nc3ccccc32)s1 | -25% | 11µM* | ? | ? | ? | 14µM*
CCOc1ccc(CN2CCN(C(=O)c3ccccc3)CC2)cc1 | ? | ? | ? | -23 | -13%[11.4 µM] | ?
CCOc1ccc(N(C(C)C(=O)N2CCCC2)S(C)(=O)=O)cc1 (stereo not drawn) | 19µM* | 10% | -10% | -8 | ? | -4%
SMILES | PLK1 PBD block | BAZ2B inh | HP1b chromo inh | PI5P4Ka inh | JMJD2A Tudor | G9a inh
CN(C)CCCC1(c2ccc(F)cc2)OCc2cc(C#N)ccc21 (stereo not drawn) | -4% | -2% | 10% | 0 | -22% | 71µM*!
COc1ccc(CSc2nnc3[nH]c(=O)cc(N)n23)cc1 | ? | -22% | 2% | -25 | -16%[11.4 µM] | 35µM*
CCCOc1ccc(C(=O)NNC(=O)CCNC(=O)c2ccco2)cc1OC | -6% | 3% | 9% | 0 | -4% | 4%
COc1ccc(N2CCN(c3nc4c(c(=O)[nH]c(=O)n4C)n3Cc3cccc(C)c3)CC2)cc1 | -6% | -34% | ? | -3 | ? | 10µM*
CCc1ccccc1NC(=O)CN(c1ccccc1OC)S(=O)(=O)c1ccc(C)cc1 | nt | 5% | 7% | nt | -15% | -3%[59 µM]
Cc1ccc(OCCC(=O)OCC(=O)NC(=O)c2ccccc2)cc1 | -3% | 7% | 25% | 2 | -19% | -47%
CCc1ccc(NS(=O)(=O)c2cc(-c3cnc(C4CC4)o3)ccc2C)cc1 | nt | -23% | 42% | nt | ? | -9%[59 µM]
Cc1occc1C(=O)Nc1sc2c(c1C(N)=O)CCCCC2 | ? | -37% | -3% | ? | -29% | 13µM*
COc1ccc(C(=O)Oc2ccc(Br)cc2C(=S)N2CCOCC2)cc1 | -21% | -24% | 70% | 2 | -31% | 56µM*
O=C(NNC1=NS(=O)(=O)c2ccccc21)c1ccc([N+](=O)[O-])cc1 | -6% | -6% | 11% | -10 | -6% | 35µM*
COc1ccc(-c2csc(NC(=S)NC(=O)c3cccs3)n2)cc1OC | -27% | ? | -5% | -67* | -34% | 32µM*
Cc1ccc(C(=O)NCCCNC(=O)c2ccco2)cc1 | -3% | 0% | 14% | -4 | -9% | 2%
COc1ccc(/C=C/C(=O)Oc2ccc(/C=N/NC(=O)c3ccncc3)cc2)cc1 | -3% | -7% | -16% | -8 | -15% | 5%[59 µM]
CCc1ccc(-c2nc(CSCC(=O)NCc3ccc(C)cc3)c(C)o2)cc1 | nt | -12% | 12% | nt | -24% | -5%[59 µM]
Cc1cccc(C)c1NC(=O)C1(C)CSCC(=O)N1CCCn1ccnc1 (stereo not drawn) | -11% | nt | nt | 0 | nt | nt
O=[N+]([O-])c1ccc(S(=O)(=O)Nc2cccc(-c3ccc(N4CCOCC4)nn3)c2)cc1 | -10% | -26% | 9% | -1 | -15% | 25µM*
CCCn1c(CCC(=O)Nc2ccc(C)c(Cl)c2)nc2cccnc21 | nt | -7% | 16% | nt | -20% | -5%[59 µM]
CC(=O)c1ccc(NC(=S)N2CCN(CCO)CC2)cc1 | -1% | -1% | 21% | -9 | -17% | 16%
